Records with an inconclusive call do not appear. Where a call stands in place of a potency, no number is given. Calls of active or inactive are those of the source. The call rests on the fitted dose curve; in most records, active means well fitted inhibition curve with a large enough effect; inconclusive means small, poorly fitted or top-dose-only effect; inactive means flat fitted curve, though single readings scatter.
tested on: CRL-7250; test: qHTS assay to identify novel small-molecules to repurpose for Merkel cell carcinoma treatment (AID 1296009); details: MCC and control cell lines, CellTiter-Glo viability, 72 h; series mostly up to 92 µM; further: nearly all actives have a fitted effect of over 60% in size
How it was run: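 Cells exposed to NPC (8-point) and MIPE (11-point) compound dilutions for 72 hr at 37 degree celsius; viability read by CellTiter-Glo luminescence, normalized to no-cell and DMSO in-plate controls.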

SMILES | Potency | outcome
CC(C)c1cc2c(c(O)c1O[C@@H]1O[C@H](CO)[C@@H](O)[C@H](O)[C@H]1O)CC1(O)CCC(O)C(C)(C)C1CC2 (stereo partly drawn) | inactive | 
CC(O)(CC(=O)O)CC(=O)OCc1ccc(O[C@@H]2O[C@H](CO)[C@@H](O)[C@H](O)[C@H]2O)cc1 (stereo partly drawn) | inactive | 
COc1ccccc1-c1ccc(-c2cn(C(=O)N3CCCCC3Cc3ccccc3)nn2)cc1 (stereo not drawn) | inactive | 
COC(=O)c1c(CC=C(C)C)c(OC2OC(CO)C(O)C(O)C2O)c2ccccc2c1OC1OC(CO)C(O)C(O)C1O (stereo not drawn) | inactive | 
COc1cc(COC2OC(CO)C(O)C(O)C2O)cc(OC)c1O (stereo not drawn) | inactive | 
CC(C)(O)C1=CCC23COC(C2)C(O)(C(=O)O)CCC13 (stereo not drawn) | inactive | 
CC(C)OC(=O)N1CCC(Oc2ncnc3c2cnn3-c2ccc(S(C)(=O)=O)cc2F)CC1 | inactive | 
CCOc1nc2c(N)ncnc2n1CC | inactive | 
O=C(O)c1ccccc1NC(=O)N1CCC(c2ccccc2C(F)(F)F)CC1 | inactive | 
COC(=O)C1=C[C@@H](O)[C@@H](O)[C@H](O[C@@H]2O[C@H](COC(=O)/C=C/c3ccccc3)[C@@H](O)[C@H](O)[C@H]2O)C1 | inactive | 
O=C(Cc1ccc(-c2ccccc2)cc1)NC1CCC1 | inactive | 
C=C1CC[C@@H]2[C@@](C)(CO[C@@H]3O[C@H](CO)C(O)[C@H](O)C3O)[C@H](O)CC[C@@]2(C)[C@@H]1CC/C(C)=C/CO (stereo partly drawn) |  | inactive [at 9.27 µM]
COc1ccc(-c2nc(-c3ccc(-c4cccc(Cl)c4)o3)[nH]c2-c2ccc(OC)cc2)cc1 | inactive | 
